{"source": "PubChem BioAssay (NCI)", "key": {"[1]": {"test": "NCI Yeast Anticancer Drug Screen. Data for the rad52 strain (AID 147);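 note: 0% = growth of vehicle-treated control cultures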", "settings": "S. cerevisiae rad52 mutant growth inhibition, active compounds read high", "outline": "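Growth of repair-deficient yeast cells was compared between compound-treated and vehicle-treated cultures to give percent inhibition.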"}, "[2]": {"test": "NCI Yeast Anticancer Drug Screen. Data for the wt1 strain (AID 149);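 note: 0% = growth of vehicle-treated wt1 cultures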", "settings": "S. cerevisiae wt1 strain (SPY 50644) growth inhibition, active compounds read high", "outline": "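The wt1 strain was treated with compounds, and growth was compared with vehicle-treated cultures to give inhibition.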"}, "[3]": {"test": "NCI Yeast Anticancer Drug Screen. Data for the rad50EPP+ strain (AID 151);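 note: 0% = growth of vehicle-treated control cultures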", "settings": "S. cerevisiae rad50 mutant strain, active compounds read high", "outline": "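Measured: growth inhibition of rad50EPP+ yeast. Reference: vehicle-treated controls. Screen uses strains with defined genetic alterations in DNA damage repair or cell cycle control.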"}, "[4]": {"test": "NCI Yeast Anticancer Drug Screen. Data for the mgt1 strain (AID 153)", "settings": "S. cerevisiae mgt1 mutant growth inhibition, active compounds read high", "outline": "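Compounds were applied to mgt1 mutant yeast, and growth was then compared against vehicle-treated control cultures to give percent inhibition.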"}, "[5]": {"test": "NCI Yeast Anticancer Drug Screen. Data for the rad50 strain (AID 155);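 note: 0% = growth of vehicle-only cultures of the same strain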", "settings": "S. cerevisiae rad50 strain growth inhibition, active compounds read high", "outline": "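Cells are treated with compound, grown, and their growth is then scored against vehicle-only cultures of the same repair-deficient yeast strain.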"}, "[6]": {"test": "NCI Yeast Anticancer Drug Screen. Data for the mec2-1 strain (AID 157)", "settings": "S. cerevisiae mec2-1 strain, active compounds read high", "outline": "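Compounds were applied to mec2-1 yeast cells. Their growth was then compared with that of vehicle-treated cultures to give growth inhibition.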"}, "[7]": {"test": "NCI Yeast Anticancer Drug Screen. Data for the rad14 strain (AID 159);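 note: 0% = growth of vehicle-treated control cultures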", "settings": "S. cerevisiae rad14 strain growth inhibition, active compounds read high", "outline": "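Readout: yeast growth inhibition, referenced to vehicle-only cultures. Strain bears a defined alteration in DNA damage repair.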"}, "[8]": {"test": "NCI Yeast Anticancer Drug Screen. Data for the sgs1 mgt1 strain (AID 161);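 note: 0% = growth of cultures given vehicle only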", "settings": "S. cerevisiae sgs1 mgt1 strain, active compounds read high", "outline": "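Growth of a repair-deficient yeast mutant was monitored after compound treatment and expressed as inhibition relative to vehicle-treated cultures.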"}, "[9]": {"test": "NCI Yeast Anticancer Drug Screen. Data for the CLN2oe strain (AID 163);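 note: 0% = growth of vehicle-only control cultures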", "settings": "S. cerevisiae CLN2oe strain, active compounds read high", "outline": "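Cells of an engineered yeast line with disturbed cell-cycle regulation are treated with compound. Inhibition of growth is then calculated relative to the vehicle-treated reference.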"}, "[10]": {"test": "NCI Yeast Anticancer Drug Screen. Data for the cln2 rad14 strain (AID 165);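 note: 0% = growth equal to vehicle treated cultures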", "settings": "S. cerevisiae cln2 rad14 strain, active compounds read high", "outline": "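Strain: cln2 rad14 yeast, altered in cell cycle control and DNA damage repair. Read-out: growth inhibition vs vehicle.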"}, "[11]": {"test": "NCI Yeast Anticancer Drug Screen. Data for the bub3 strain (AID 167)", "settings": "S. cerevisiae bub3 mutant strain, active compounds read high", "outline": "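Part of a panel of yeast mutants defective in DNA damage repair or cell cycle regulation. Each strain is grown with compound, and inhibition is calculated relative to solvent-treated cultures.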"}, "[12]": {"test": "NCI Yeast Anticancer Drug Screen. Data for the wt2 strain (AID 169);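 note: 0% = growth of vehicle-treated yeast cultures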", "settings": "S. cerevisiae wt2 strain growth inhibition, active compounds read high", "outline": "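Growth of compound-treated yeast is measured and expressed as inhibition relative to vehicle-only controls.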"}, "[13]": {"test": "NCI Yeast Anticancer Drug Screen. Data for the sgs1 strain (AID 173);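 note: 0% = growth of vehicle-only control cultures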", "settings": "S. cerevisiae sgs1 mutant, active compounds read high", "outline": "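Strain with an altered DNA repair or cell cycle pathway exposed to compound. Growth then measured. Value = inhibition versus vehicle control.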"}, "[14]": {"test": "NCI Yeast Anticancer Drug Screen. Data for the mlh1 rad18 strain (AID 175)", "settings": "S. cerevisiae mlh1 rad18 strain growth inhibition, active compounds read high", "outline": "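A repair-deficient yeast strain is exposed to test compound, and growth is scored relative to vehicle-treated controls.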"}, "[15]": {"test": "NCI Yeast Anticancer Drug Screen. Data for the rad18 strain (AID 177)", "settings": "S. cerevisiae rad18 mutant growth inhibition, active compounds read high", "outline": "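DNA-repair-defective yeast; compound treatment; growth inhibition scored against vehicle.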"}, "[16]": {"settings": "at 5.0 µM (retest, dose inferred, filed as 0.5)"}, "[17]": {"settings": "at 50.0 µM (retest, dose inferred, filed as 5.0)"}}, "note": "This is part of a sample that, as a whole, favours compounds with a hit. Of some 79,000 tested, about 15% had one in any assay. Values without a mark were called inactive. Activity calls are given as the source filed them. Cut-off read from the data, not from the text of the source: active = growth inhibition above about 70%; inactive = the rest."}
{"compound": "CCN(CC)[P+](c1ccccc1O)(N(CC)CC)N(CC)CC", "values": [{"measurement": "growth inhibition", "setting": "[1]; at 1.2 µM", "result": -25, "unit": "%"}, {"measurement": "growth inhibition", "setting": "[1]; at 3.7 µM", "result": -15, "unit": "%"}, {"measurement": "growth inhibition", "setting": "[1]; at 11.0 µM", "result": 17, "unit": "%"}, {"measurement": "growth inhibition", "setting": "[1]; at 33.0 µM", "result": 27, "unit": "%"}, {"measurement": "growth inhibition", "setting": "[1]; at 100.0 µM", "result": "85% (active)"}, {"measurement": "growth inhibition", "setting": "[2]; at 1.2 µM", "result": -35, "unit": "%"}, {"measurement": "growth inhibition", "setting": "[2]; at 3.7 µM", "result": -25, "unit": "%"}, {"measurement": "growth inhibition", "setting": "[2]; at 11.0 µM", "result": 12, "unit": "%"}, {"measurement": "growth inhibition", "setting": "[2]; at 33.0 µM", "result": 34, "unit": "%"}, {"measurement": "growth inhibition", "setting": "[2]; at 100.0 µM", "result": "84% (active)"}, {"measurement": "growth inhibition", "setting": "[3]; at 1.2 µM", "result": -35, "unit": "%"}, {"measurement": "growth inhibition", "setting": "[3]; at 3.7 µM", "result": -26, "unit": "%"}, {"measurement": "growth inhibition", "setting": "[3]; at 11.0 µM", "result": -33, "unit": "%"}, {"measurement": "growth inhibition", "setting": "[3]; at 33.0 µM", "result": -31, "unit": "%"}, {"measurement": "growth inhibition", "setting": "[3]; at 100.0 µM", "result": -34, "unit": "%"}, {"measurement": "growth inhibition", "setting": "[4]; at 1.2 µM", "result": -42, "unit": "%"}, {"measurement": "growth inhibition", "setting": "[4]; at 3.7 µM", "result": -42, "unit": "%"}, {"measurement": "growth inhibition", "setting": "[4]; at 11.0 µM", "result": -32, "unit": "%"}, {"measurement": "growth inhibition", "setting": "[4]; at 33.0 µM", "result": 13, "unit": "%"}, {"measurement": "growth inhibition", "setting": "[4]; at 100.0 µM", "result": "76% (active)"}, {"measurement": "growth inhibition", "setting": "[5]; at 1.2 µM", "result": -30, "unit": "%"}, {"measurement": "growth inhibition", "setting": "[5]; at 3.7 µM", "result": 9, "unit": "%"}, {"measurement": "growth inhibition", "setting": "[5]; [16]", "result": 37, "unit": "%"}, {"measurement": "growth inhibition", "setting": "[5]; at 11.0 µM", "result": 43, "unit": "%"}, {"measurement": "growth inhibition", "setting": "[5]; at 33.0 µM", "result": 54, "unit": "%"}, {"measurement": "growth inhibition", "setting": "[5]; [17]", "result": 68, "unit": "%"}, {"measurement": "growth inhibition", "setting": "[5]; at 50.0 µM", "result": 61.5, "unit": "%"}, {"measurement": "growth inhibition", "setting": "[5]; at 100.0 µM", "result": "90% (active)"}, {"measurement": "growth inhibition", "setting": "[6]; at 1.2 µM", "result": -78, "unit": "%"}, {"measurement": "growth inhibition", "setting": "[6]; at 3.7 µM", "result": -39, "unit": "%"}, {"measurement": "growth inhibition", "setting": "[6]; [16]", "result": 28, "unit": "%"}, {"measurement": "growth inhibition", "setting": "[6]; at 11.0 µM", "result": 29, "unit": "%"}, {"measurement": "growth inhibition", "setting": "[6]; at 33.0 µM", "result": 24, "unit": "%"}, {"measurement": "growth inhibition", "setting": "[6]; [17]", "result": 55, "unit": "%"}, {"measurement": "growth inhibition", "setting": "[6]; at 50.0 µM", "result": 62.1, "unit": "%"}, {"measurement": "growth inhibition", "setting": "[6]; at 100.0 µM", "result": "85% (active)"}, {"measurement": "growth inhibition", "setting": "[7]; at 1.2 µM", "result": -46, "unit": "%"}, {"measurement": "growth inhibition", "setting": "[7]; at 3.7 µM", "result": -38, "unit": "%"}, {"measurement": "growth inhibition", "setting": "[7]; at 11.0 µM", "result": -21, "unit": "%"}, {"measurement": "growth inhibition", "setting": "[7]; at 33.0 µM", "result": 32, "unit": "%"}, {"measurement": "growth inhibition", "setting": "[7]; at 100.0 µM", "result": "95% (active)"}, {"measurement": "growth inhibition", "setting": "[8]; [16]", "result": 7, "unit": "%"}, {"measurement": "growth inhibition", "setting": "[8]; [17]", "result": "99% (active)"}, {"measurement": "growth inhibition", "setting": "[8]; at 50.0 µM", "result": 64.8, "unit": "%"}, {"measurement": "growth inhibition", "setting": "[9]; at 1.2 µM", "result": -56, "unit": "%"}, {"measurement": "growth inhibition", "setting": "[9]; at 3.7 µM", "result": -8, "unit": "%"}, {"measurement": "growth inhibition", "setting": "[9]; at 11.0 µM", "result": -23, "unit": "%"}, {"measurement": "growth inhibition", "setting": "[9]; at 33.0 µM", "result": 5, "unit": "%"}, {"measurement": "growth inhibition", "setting": "[9]; at 100.0 µM", "result": "93% (active)"}, {"measurement": "growth inhibition", "setting": "[10]; [16]", "result": 8, "unit": "%"}, {"measurement": "growth inhibition", "setting": "[10]; [17]", "result": "96% (active)"}, {"measurement": "growth inhibition", "setting": "[10]; at 50.0 µM", "result": 57.6, "unit": "%"}, {"measurement": "growth inhibition", "setting": "[11]; at 1.2 µM", "result": -41, "unit": "%"}, {"measurement": "growth inhibition", "setting": "[11]; at 3.7 µM", "result": -3, "unit": "%"}, {"measurement": "growth inhibition", "setting": "[11]; [16]", "result": 23, "unit": "%"}, {"measurement": "growth inhibition", "setting": "[11]; at 11.0 µM", "result": 23, "unit": "%"}, {"measurement": "growth inhibition", "setting": "[11]; at 33.0 µM", "result": 60, "unit": "%"}, {"measurement": "growth inhibition", "setting": "[11]; [17]", "result": "98% (active)"}, {"measurement": "growth inhibition", "setting": "[11]; at 50.0 µM", "result": 54.6, "unit": "%"}, {"measurement": "growth inhibition", "setting": "[11]; at 100.0 µM", "result": "87% (active)"}, {"measurement": "growth inhibition", "setting": "[12]; at 1.2 µM", "result": -25, "unit": "%"}, {"measurement": "growth inhibition", "setting": "[12]; at 3.7 µM", "result": -13, "unit": "%"}, {"measurement": "growth inhibition", "setting": "[12]; at 11.0 µM", "result": -19, "unit": "%"}, {"measurement": "growth inhibition", "setting": "[12]; at 33.0 µM", "result": 7, "unit": "%"}, {"measurement": "growth inhibition", "setting": "[12]; at 100.0 µM", "result": "77% (active)"}, {"measurement": "growth inhibition", "setting": "[13]; at 1.2 µM", "result": -82, "unit": "%"}, {"measurement": "growth inhibition", "setting": "[13]; at 3.7 µM", "result": -50, "unit": "%"}, {"measurement": "growth inhibition", "setting": "[13]; at 11.0 µM", "result": -25, "unit": "%"}, {"measurement": "growth inhibition", "setting": "[13]; at 33.0 µM", "result": 11, "unit": "%"}, {"measurement": "growth inhibition", "setting": "[13]; at 100.0 µM", "result": "74% (active)"}, {"measurement": "growth inhibition", "setting": "[14]; [16]", "result": 39, "unit": "%"}, {"measurement": "growth inhibition", "setting": "[14]; [17]", "result": "74% (active)"}, {"measurement": "growth inhibition", "setting": "[14]; at 50.0 µM", "result": "70.2% (active)"}, {"measurement": "growth inhibition", "setting": "[15]; at 1.2 µM", "result": -6, "unit": "%"}, {"measurement": "growth inhibition", "setting": "[15]; at 3.7 µM", "result": 37, "unit": "%"}, {"measurement": "growth inhibition", "setting": "[15]; at 11.0 µM", "result": 53, "unit": "%"}, {"measurement": "growth inhibition", "setting": "[15]; at 33.0 µM", "result": 59, "unit": "%"}, {"measurement": "growth inhibition", "setting": "[15]; at 100.0 µM", "result": "90% (active)"}]}
